# Experimental data published in PubChem BioAssay (NCATS).
# Results filed as inconclusive are left out. Entries that show only a call come without a potency. Values without a mark were called inactive. The source made the active and inactive calls. The call rests on the fitted dose curve; in most records, active means well fitted inhibition curve with a large enough effect; inconclusive means small, poorly fitted or top-dose-only effect; inactive means flat fitted curve, though single readings scatter.
# Tests used:
# [1] = target: Ubiquitin carboxyl-terminal hydrolase 1 (Homo sapiens) (UniProt O94782); assay: Inhibitors of USP1/UAF1: Pilot qHTS (AID 504865); conditions: purified USP1/UAF1, Ub-rhodamine cleavage fluorescence; series mostly up to 114 µM; further: nearly all actives have a fitted effect of over 35% in size; further: potency means the concentration at half of the fitted maximal effect
# How it was run: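 Deubiquitinase activity followed as kinetic rhodamine fluorescence release from 150 nM Ub-Rho. 1 nM USP1/UAF1 with compound, after 15 min room-temperature preincubation, in HEPES pH 7.8 buffer containing TCEP, EDTA, BSA and Tween-20.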
# [2] = qHTS profiling for inhibitors of Plasmodium falciparum proliferation (AID 504749); further: nearly all actives have a fitted effect of over 60% in size; conditions: P. falciparum in erythrocytes, SYBR Green DNA, 72 h, at 28.7 µM (top of the series)
# How it was run: (§1)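 Each compound contacts P. falciparum-infected red blood cells for 72 h at 37 C; lysis buffer (Tris, EDTA, saponin, Triton X, SYBR Green I) is added and fluorescence measured next morning; values normalized to controls.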
# [3] = tested on: ATS189; assay: as above; conditions: P. falciparum in erythrocytes, SYBR Green DNA, 72 h; series mostly up to 28.7 µM
# How it was run: as §1
# [4] = tested on: CP185; assay: as above; conditions: P. falciparum in erythrocytes, SYBR Green DNA, 72 h; series mostly up to 28.7 µM
# How it was run: as §1
# [5] = tested on: CP201; assay: as above; conditions: P. falciparum in erythrocytes, SYBR Green DNA, 72 h; series mostly up to 28.7 µM
# How it was run: as §1
# [6] = tested on: CP238; assay: as above; conditions: P. falciparum in erythrocytes, SYBR Green DNA, 72 h; series mostly up to 28.7 µM
# How it was run: as §1
# [7] = tested on: CP252; assay: as above; conditions: P. falciparum in erythrocytes, SYBR Green DNA, 72 h; series mostly up to 28.7 µM
# How it was run: as §1
# [8] = tested on: CP265; assay: as above; conditions: P. falciparum in erythrocytes, SYBR Green DNA, 72 h; series mostly up to 28.7 µM
# How it was run: as §1
# [9] = tested on: CP286; assay: as above; conditions: P. falciparum in erythrocytes, SYBR Green DNA, 72 h; series mostly up to 28.7 µM
# How it was run: as §1
# [10] = tested on: CP305; assay: as above; conditions: P. falciparum in erythrocytes, SYBR Green DNA, 72 h; series mostly up to 28.7 µM
# How it was run: as §1
# [11] = tested on: CP325; assay: as above; conditions: P. falciparum in erythrocytes, SYBR Green DNA, 72 h; series mostly up to 28.7 µM
# How it was run: as §1
# [12] = tested on: DFO2036; assay: as above; conditions: P. falciparum in erythrocytes, SYBR Green DNA, 72 h; series mostly up to 28.7 µM
# How it was run: as §1
# [13] = tested on: FAB9; assay: as above; conditions: P. falciparum in erythrocytes, SYBR Green DNA, 72 h; series mostly up to 28.7 µM
# How it was run: as §1
# [14] = tested on: PC15; assay: as above; conditions: P. falciparum in erythrocytes, SYBR Green DNA, 72 h; series mostly up to 28.7 µM
# How it was run: as §1
# [15] = tested on: PC49; assay: as above; conditions: P. falciparum in erythrocytes, SYBR Green DNA, 72 h; series mostly up to 28.7 µM
# How it was run: as §1
# Sequence of Ubiquitin carboxyl-terminal hydrolase 1 (Homo sapiens) (O94782 whole entry, looked up): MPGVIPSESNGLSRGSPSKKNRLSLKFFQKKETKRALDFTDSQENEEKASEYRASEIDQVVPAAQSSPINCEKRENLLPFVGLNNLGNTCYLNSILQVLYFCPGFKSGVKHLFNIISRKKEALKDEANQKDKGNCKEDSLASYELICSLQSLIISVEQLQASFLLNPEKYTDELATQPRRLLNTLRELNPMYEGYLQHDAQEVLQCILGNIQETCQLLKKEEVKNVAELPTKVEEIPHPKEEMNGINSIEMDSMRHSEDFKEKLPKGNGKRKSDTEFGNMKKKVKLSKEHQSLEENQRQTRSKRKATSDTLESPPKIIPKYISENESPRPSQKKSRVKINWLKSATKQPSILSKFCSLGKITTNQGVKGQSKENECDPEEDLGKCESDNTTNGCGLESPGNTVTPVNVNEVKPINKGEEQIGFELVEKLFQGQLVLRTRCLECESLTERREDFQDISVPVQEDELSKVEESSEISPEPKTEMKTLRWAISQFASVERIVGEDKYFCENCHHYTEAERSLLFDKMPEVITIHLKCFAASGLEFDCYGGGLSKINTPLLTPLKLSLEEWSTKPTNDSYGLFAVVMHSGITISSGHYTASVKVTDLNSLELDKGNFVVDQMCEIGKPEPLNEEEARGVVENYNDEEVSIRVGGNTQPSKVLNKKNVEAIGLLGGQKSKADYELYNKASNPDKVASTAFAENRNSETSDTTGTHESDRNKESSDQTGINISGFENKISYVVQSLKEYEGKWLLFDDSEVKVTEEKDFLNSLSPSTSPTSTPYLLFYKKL
smiles,measurement,setting,value
COc1cc(OC)c2c(c1)OC(c1ccccc1)CC2=O (configuration not stated),Potency,[1],inactive
CC(C)C[C@H](NC(=O)[C@@H](Cc1c[nH]c2ccccc12)NC(=O)[C@@H](Cc1ccc(O)cc1)NC(=O)[C@@H](CO)NC(=O)[C@@H](Cc1c[nH]c2ccccc12)NC(=O)C(Cc1cnc[nH]1)NC(=O)C1CCC(=O)N1)C(=O)N[C@@H](CCCN=C(N)N)C(=O)N1CCC[C@@H]1C(=O)NCC(N)=O (some centres not stated),Potency,[1],inactive
same,"activity, negative = inhibition",[2]; parasite line A,17.3%
same,"activity, negative = inhibition",[2]; parasite line B,2.16%
same,Potency,[3],inactive
same,Potency,[4],inactive
same,Potency,[5],inactive
same,Potency,[6],inactive
same,Potency,[7],inactive
same,Potency,[8],inactive
same,Potency,[9],inactive
same,Potency,[10],inactive
same,Potency,[11],inactive
same,Potency,[12],inactive
same,Potency,[13],inactive
same,Potency,[14],inactive
same,Potency,[15],inactive
CCOc1ccc(/C=C/C(=O)c2cccs2)cc1,Potency,[1],inactive
COc1ccc2c(c1OC)C(Cc1ccccc1)N1CCc3cc4c(cc3C1=C2)OCO4 (configuration not stated),Potency,[1],39.8 µM (active)
C[C@H](C(=O)O)c1cccc(C(=O)c2ccccc2)c1,Potency,[1],inactive
Cc1onc(-c2c(Cl)cccc2Cl)c1C(=O)NC1C(=O)N2C1SC(C)(C)C2C(=O)O (configuration not stated),Potency,[1],inactive
O=c1c(-c2ccc(O)cc2)coc2c(C3OC(CO)C(O)C(O)C3O)c(O)ccc12 (configuration not stated),Potency,[1],inactive
